Data on eleven compounds can be found in PubChem BioAssay.

Active and inactive are the calls of the source.

One assay deals with Albumin (Bos taurus) (UniProt P02769). The assay can be described thus: compounds binding labelled BSA control protein – biochemical, small-molecule microarray, Alexa647 label, 635/667 nm fluorescence, artefact control for SMM control protein annotation, profiling panel (AID 1118).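 Note: score merges 667 nm emission intensity and signal-to-noise per printed compound spot.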 Particulars: BSA-A647 binding, fluorescence 635 nm, higher = more signal.
Assay [1] is described as follows: probe aXIP binding to arrayed compounds – biochemical, NeuroSMM set, 635/667 nm fluorescence, primary screen (AID 1119).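 Note: probe is the protein aXip251-270 applied at 1 µg/mL to compound-printed slides; binding of probe to printed compounds measured as 667 nm fluorescence plus signal to noise.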 Particulars: small-molecule microarray, higher = more signal, called active from +8 up or from −8 down.
Assay [2] is described as follows: probe aNOTCH3 binding on compound microarray – biochemical, small-molecule microarray, 635/667 nm fluorescence, primary screen (AID 1120).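 Note: probe is a biotin-tagged antibody raised against NOTCH3 rather than NOTCH3 protein; score merges spot fluorescence near 667 nm with spot signal to noise.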 Particulars: higher = more signal.
The nature of assay [3]: probe aNOTCH2 binding on compound microarray – biochemical, small-molecule microarray, 635/667 nm fluorescence, primary screen (AID 1121).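 Note: score merges feature fluorescence read at 667 nm with its signal to noise.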 As to conditions: higher = more signal.
Assay [4] addresses Carbonic anhydrase 2 (Homo sapiens) (UniProt P00918). The assay is described as follows: compounds binding carbonic anhydrase 2 – biochemical, small-molecule microarray, Alexa647-labelled CAII, profiling panel (AID 1122). Particulars: CAII-A647 binding fluorescence, higher = more signal.
Assay [5] in a line: COS7 lysate on small-molecule microarray, probe aHis, 635 nm (AID 1123).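 Note: z-score combines 667nm fluorescence intensity with signal-to-noise per printed compound spot.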 As to conditions: COS7 cell lysate, fluorescence, higher = more signal.
Assay [6] can be described thus: probe aLAP1 signal on lysate-treated microarray – cell lysate, small-molecule microarray, COS7 lysate, primary screen (AID 1124).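 Note: lysate comes from COS7 cells expressing LAP1 and is applied at 0.3 µg/mL; score merges spot fluorescence near 667 nm with signal-to-noise over triplicate slides.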 As to conditions: probe aLAP1, fluorescence, higher = more signal.
For a further assay, the system named is Sam68 (KHDRBS1). The assay is described as follows: compounds binding KHDRBS1 protein – biochemical, small-molecule microarray, 635 nm fluorescence, primary screen (AID 1125).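 Note: score merges 667 nm channel intensity with signal to noise over triplicate slides.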 As to conditions: higher = more signal.
Assay [7] has as its system Chordin-like protein 2 (CHRDL2). The assay is described as follows: compounds binding chordin-like 2 – biochemical, small-molecule microarray, 635 nm fluorescence, primary screen (AID 1126).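 Note: printed compound slides probed with Chrdl2 protein at 4 µg/mL for 1 h at 4 C; score merges 667 nm emission intensity with signal to noise over three replicate slides.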 As to conditions: fluorescence 635 nm, higher = more signal.
Assay [8] concerns the target Concanavalin-A (Canavalia ensiformis) (UniProt P02866). The assay is described as follows: compounds binding concanavalin A lectin – biochemical, small-molecule microarray, Alexa647 label, 635 nm, artefact control for SMM control protein annotation, primary screen (AID 1127).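 Note: z combines 667 nm emission intensity with signal-to-noise across three replicate slides.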 As to conditions: ConA-A647 binding fluorescence, higher = more signal.

Sequence of Albumin (Bos taurus) (P02769 whole entry, looked up): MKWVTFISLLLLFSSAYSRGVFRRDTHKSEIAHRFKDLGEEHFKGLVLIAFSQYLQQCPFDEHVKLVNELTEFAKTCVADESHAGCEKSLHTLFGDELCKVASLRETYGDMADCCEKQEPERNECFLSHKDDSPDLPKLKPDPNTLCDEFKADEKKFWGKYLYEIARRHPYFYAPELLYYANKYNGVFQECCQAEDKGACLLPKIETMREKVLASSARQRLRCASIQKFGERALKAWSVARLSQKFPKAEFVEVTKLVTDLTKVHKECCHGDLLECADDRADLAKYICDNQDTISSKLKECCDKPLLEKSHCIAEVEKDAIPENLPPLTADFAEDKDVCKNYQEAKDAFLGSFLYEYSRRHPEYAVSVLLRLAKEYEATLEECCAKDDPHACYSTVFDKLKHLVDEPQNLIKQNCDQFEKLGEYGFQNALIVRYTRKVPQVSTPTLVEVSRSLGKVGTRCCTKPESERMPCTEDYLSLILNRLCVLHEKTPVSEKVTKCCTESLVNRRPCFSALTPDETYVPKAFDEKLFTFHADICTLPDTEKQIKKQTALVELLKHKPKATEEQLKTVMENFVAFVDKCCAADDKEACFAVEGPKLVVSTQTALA
Sequence of Concanavalin-A (Canavalia ensiformis) (P02866 whole entry, looked up): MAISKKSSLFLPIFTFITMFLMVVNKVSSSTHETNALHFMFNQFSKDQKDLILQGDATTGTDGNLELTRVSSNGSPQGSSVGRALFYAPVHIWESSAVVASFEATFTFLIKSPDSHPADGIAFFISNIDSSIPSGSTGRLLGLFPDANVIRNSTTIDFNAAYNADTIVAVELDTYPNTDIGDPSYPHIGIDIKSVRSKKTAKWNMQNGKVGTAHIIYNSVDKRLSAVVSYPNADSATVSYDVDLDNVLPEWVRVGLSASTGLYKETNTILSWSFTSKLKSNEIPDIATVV

In the case of `COc1ccc([Si](C)(C)[C@@H]2[C@@H](CCO)O[C@]3(C(=O)N(Cc4ccccc4)c4ccc(N5C(=O)c6cccc7cccc5c67)cc43)[C@H]2C)cc1`, the composite z-score is 0.511 in the assay with Albumin (Bos taurus); -0.146 in assay [2]; -0.155 in [3]; -0.0746 in assay [4]; 1.25 in [5]; -0.3 in assay [6]. The results for the composite z-score (with Sam68 (KHDRBS1); in assay [7]; in [8]) were -0.239, -0.215 and 1.01, respectively. Besides, the composite Z-score in assay [1] is 0.708 (inactive).

With `COc1ccc([Si](C)(C)[C@H]2[C@H](CC(=O)N3Cc4ccccc4C[C@H]3CO)O[C@@]3(C(=O)N(Cc4ccc(N5CCOC5=O)cc4)c4ccccc43)[C@@H]2C)cc1`, the composite z-score in the assay with Albumin (Bos taurus) was -0.153; in assay [2] it was -0.0106; in assay [3] it was -0.0249; in assay [4], 0.444; in assay [5], 0.591; in [6], 0.246. Besides, the composite z-score stood at 1.33 in the assay with Sam68 (KHDRBS1), 1.32 in assay [7] and 1.05 in assay [8]. Moreover, the composite Z-score in assay [1] was 0.949 (inactive).

On to `NC(=O)NCC#Cc1ccc2c(c1)[C@]1(C(=O)N2)[C@H](c2ccccc2OCCO)N2[C@H](c3ccccc3)[C@H](c3ccccc3)OC(=O)[C@H]2[C@@H]1C(=O)NC[C@H](O)c1ccccc1`, for which the composite z-score is 0.63 in the assay with Albumin (Bos taurus); -0.143 in [2]; -0.103 in [3]; 0.582 in assay [4]; 1.19 in assay [5]; 0.428 in [6]. Moreover, the composite z-score is 0.026 with Sam68 (KHDRBS1), -0.501 in assay [7] and 0.68 in assay [8]. For the same compound, the composite Z-score in [1] was -0.17 (inactive).

Take `CCOC(=O)C=Cc1cccc(C)c1O`: the composite z-score is -0.268 in the assay with Albumin (Bos taurus); -0.0881 in assay [2]; -0.114 in assay [3]; 0.422 in [4]; -0.15 in assay [5]; 0.514 in assay [6]. The results for the composite z-score (in the assay on Sam68 (KHDRBS1); in [7]; in [8]) were -0.0261, -0.0961 and 0.0646, respectively. Also, the composite Z-score in [1] was -0.352 (inactive).

Regarding `CC(C)C(O)C1C=CC2C(=O)N(c3ccccc3)C(=O)C2N1Nc1ccccc1` (stereo not given), the composite z-score is 0.938 in the assay with Albumin (Bos taurus); 0.228 in [2]; -0.131 in assay [3]; 0.698 in assay [4]; 3.02 in [5]; 0.281 in assay [6]. Further, the composite z-score was 1.31 with Sam68 (KHDRBS1), -0.235 in [7] and 0.966 in assay [8]. In addition, in assay [1], the composite Z-score is -0.221 (inactive).

For the compound `COCCOC(=O)N1C(=O)[C@@]2(c3cc(C#CC4(O)CCCCCC4)ccc31)[C@H](C(=O)N1CCc3cc(OC)c(OC)cc3C1)[C@H]1C(=O)O[C@H](c3ccccc3)[C@H](c3ccccc3)N1[C@@H]2c1ccc(OCCO)cc1`, the composite z-score in the assay with Albumin (Bos taurus) is 0.121; in assay [2], -0.021; in assay [3] it was -0.0617; in assay [4] it was 0.515; in [5] it was 0.535; in [6], 0.272. Moreover, the composite z-score is 1.31 in the assay with Sam68 (KHDRBS1), 0.666 in assay [7] and 1.12 in assay [8]. Besides, the composite Z-score in assay [1] is 0.28 (inactive).

On to `COCCCNC(=O)[C@@]1(CCC(=O)OC(C)(C)C)N=C(c2ccc(OCCCO)cc2)O[C@H]1c1ccccc1N=[N+]=[N-]`, for which the composite z-score with Albumin (Bos taurus) was 0.945; in [2], 0.26; in [3] it was 0.325; in assay [4], 0.62; in assay [5], 2.01; in [6], 0.843. For the same compound, the results for the composite z-score (in the assay with Sam68 (KHDRBS1); in assay [7]; in assay [8]) were 1.25, 0.279 and 1.16, respectively. The composite Z-score in assay [1] was 0.289 (inactive).

Regarding `[N-]=[N+]=Nc1ccccc1[C@@H]1OC(c2ccc(OCCCO)cc2)=N[C@]1(Cc1ccccc1)C(=O)O`, the composite z-score is 0.893 with Albumin (Bos taurus); 0.136 in [2]; -0.0068 in assay [3]; 0.62 in assay [4]; 1.23 in [5]; -0.25 in [6]. Also, the composite z-score with Sam68 (KHDRBS1) stood at 1.3; in assay [7], 0.155; in assay [8], 0.665. The composite Z-score in assay [1] is 0.008 (inactive).

Turning to `COCCOC(=O)N1C(=O)[C@@]2(c3cc(C#CC4(O)CCCCCC4)ccc31)[C@H](C(=O)Nc1nc3ccccc3s1)[C@H]1C(=O)O[C@H](c3ccccc3)[C@H](c3ccccc3)N1[C@@H]2c1ccc(O)cc1`, the composite z-score with Albumin (Bos taurus) was 0.25; in assay [2], 0.188; in [3], -0.088; in [4] it was 0.303; in [5], 1.59; in [6], 0.713. Moreover, the composite z-score with Sam68 (KHDRBS1) was 1.3; in [7] it was 0.626; in assay [8], 1.18. In assay [1], the composite Z-score is 0.56 (inactive).

As to `CCCC[C@@H](O)C1=C(COC)C[C@H]2C(=O)N(C)C(=O)[C@H]2[C@H]1CO`, the composite z-score in the assay with Albumin (Bos taurus) was 0.277; in [2], -0.139; in assay [3], -0.217; in assay [4], 0.183; in assay [5] it was -0.419; in assay [6] it was 0.0048. In addition, the results for the composite z-score (in the assay with Sam68 (KHDRBS1); in assay [7]; in [8]) were -0.0046, 0.831 and 0.256, respectively. For the same compound, the composite Z-score in assay [1] was 0.0275 (inactive).

`[N-]=[N+]=Nc1ccccc1C[C@@]1(C(=O)N2CCOCC2)N=C(c2ccc(OCCCO)cc2)O[C@@H]1c1ccccc1`: the composite z-score with Albumin (Bos taurus) is 0.847; in [2], 0.457; in assay [3], -0.224; in assay [4], 0.544; in assay [5] it was 2.59; in assay [6] it was -0.235. The composite z-score with Sam68 (KHDRBS1) was 1.32; in [7], -0.209; in assay [8], 1.11. In [1], the composite Z-score is 0.527 (inactive).
